Activity calls are given as the source filed them.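 Rule for the calls, unless noted: active = inhibition at or above 50% at 10 µM; inactive = inhibition below 50%.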

Experiment [1] is described as follows: inhibitors of TNFa-induced NFkB p65 translocation, primary screen, imaging, HUVEC, MLSMR starter and 10KST1 sets (AID 438;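 active = inhibition above 20% together with a positive visual image hit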;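 note: compound added about 3h40 before a 20 min TNFalpha stimulation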;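 for inhibition: signal is the nuclear over cytoplasmic p65 intensity ratio per well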). The settings on record: HUVEC TNFa-induced p65 nuclear translocation; cell count: measured here: nuclei count (cytotoxicity indicator), at 2.08 µM; inhibition: at 2 µM, stronger effect = higher value, 0% TNFa-plus-vehicle, 100% no-TNFa wells.
The nature of experiment [2]: inhibitors of mutant huntingtin aggregation, primary screen, imaging, exon1htt(103Q)mCFP cells, high-content imaging (AID 483;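 active = visual image review flags a hit and inhibition of aggregation exceeds 20%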;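 note: compound exposure lasted 3 days before fixation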;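 for nuclei count: percent of the per-plate median nuclei count of sample wells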). The following applies: exon1htt(103Q)mCFP cell line, aggregate imaging, at 2 µM; inhibition of aggregation: stronger effect = higher value; nuclei count: measured here: cell count, toxicity.
A short description of experiment [3]: inhibitors of E-selectin induction by TNFa, primary screen, imaging, HUVEC, immunofluorescence, MLSMR starter and 10KST1 sets (AID 487;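 active = visually confirmed hit in the image check and inhibition above 20%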;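 for inhibition: signal is fraction of cell area covered by stained E-selectin grains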;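 for nuclei count: 100% = median nuclei count of all wells on the same plate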). The settings on record: HUVEC TNFalpha-induced E-selectin immunofluorescence imaging, at 2 µM; inhibition: stronger effect = higher value; nuclei count: measured here: cell number, toxicity.
Experiment [4] deals with Voltage-gated potassium channel subunit beta-2 (Rattus norvegicus) (UniProt P62483). Nature of the experiment: KvBeta enzyme negative modulators, primary screen, biochemical, NADPH fluorescence (AID 622;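 active = fluorescence slope higher than the sample average by over 3 SD, cut at about -0.22 in these data, passing the limit was not always enough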;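 note: slope of raw intensity against log time taken from 70 to 1610 s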). The settings on record: recombinant KvBeta, 4-cyanobenzaldehyde reduction, at 10 µM, stronger effect = higher value.
Sequence of Voltage-gated potassium channel subunit beta-2 (Rattus norvegicus) (P62483 whole entry, looked up): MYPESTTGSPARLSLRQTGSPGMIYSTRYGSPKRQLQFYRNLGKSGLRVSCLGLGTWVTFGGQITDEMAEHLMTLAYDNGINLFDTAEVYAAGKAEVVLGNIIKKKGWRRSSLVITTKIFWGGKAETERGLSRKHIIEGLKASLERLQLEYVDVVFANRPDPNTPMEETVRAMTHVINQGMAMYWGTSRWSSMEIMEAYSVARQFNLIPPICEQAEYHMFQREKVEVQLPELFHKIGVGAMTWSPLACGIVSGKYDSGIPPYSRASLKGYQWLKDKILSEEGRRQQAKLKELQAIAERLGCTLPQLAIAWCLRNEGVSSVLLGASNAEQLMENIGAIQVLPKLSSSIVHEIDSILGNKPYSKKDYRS
Experiment [5] has the same target. Nature of the experiment: KvBeta positive modulators, primary screen, biochemical, NADPH fluorescence (AID 623;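 active = NADPH fluorescence slope more negative than the mean of all samples by about 3 SD, 99.7% confidence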;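 note: fluorescence intensity change per second fitted from 20 to 320 s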). The following applies: Recombinant KvBeta, NADPH fluorescence decrease slope, 10 min; at 10 µM; stronger effect = lower value.
The target of experiment [6] is Alpha-2C adrenergic receptor (Homo sapiens) (UniProt P18825). Nature of the experiment: modulators of alpha2C/GIRK thallium flux, primary screen, cell-based, HEK293 alpha2C/GIRK1/2 (AID 624;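 active = fluorescence slope after compound addition differing from the mean of all screened samples at 99.7% confidence, in either direction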;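 note: slope of fluorescence ratio to pre-addition baseline per second over 15 to 24 s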). The settings on record: thallium flux BTC fluorescence, at 10 µM, actives lie on both sides.
Sequence of Alpha-2C adrenergic receptor (Homo sapiens) (P18825 whole entry, looked up): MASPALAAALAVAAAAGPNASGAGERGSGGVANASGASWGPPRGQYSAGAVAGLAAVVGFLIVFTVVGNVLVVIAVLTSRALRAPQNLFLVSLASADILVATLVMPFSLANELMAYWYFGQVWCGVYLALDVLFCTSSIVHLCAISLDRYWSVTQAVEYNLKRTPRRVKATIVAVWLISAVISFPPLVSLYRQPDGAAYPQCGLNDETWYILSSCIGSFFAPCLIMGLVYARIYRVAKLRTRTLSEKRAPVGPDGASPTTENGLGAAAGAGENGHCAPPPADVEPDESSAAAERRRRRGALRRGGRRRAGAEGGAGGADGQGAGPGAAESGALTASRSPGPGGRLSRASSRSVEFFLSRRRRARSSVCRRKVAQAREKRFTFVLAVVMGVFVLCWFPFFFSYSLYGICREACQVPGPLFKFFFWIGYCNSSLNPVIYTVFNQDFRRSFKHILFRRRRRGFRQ
The nature of experiment [7]: inhibitors of Sendai virus-induced IRF3 signaling, primary screen, TLR/RLR signaling modifier project, cell-based, Sendai virus stimulus, luciferase, 10K MLSCN set (AID 602276).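 Note: firefly luciferase from ISG56 promoter only with Renilla not read in this screen; 0% = Sendai virus plus DMSO and 100% = medium plus DMSO without virus.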 The following applies: HEK293 RL24 IRF3 luciferase reporter, at 10 µM, stronger effect = higher value. (In general: Reporter assays use an easily measured gene product as a stand-in for the process of interest.)

The nature of experiment [8]: inhibitors of poly I:C-induced TLR3 signaling, primary screen, cell-based, poly I:C stimulus, luciferase, 10K MLSCN set (AID 602277;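 active = inhibition of the reporter signal at or above 50%; inactive = inhibition below 50%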). The settings on record: HEK293-TLR3 RL24 IRF3 luciferase reporter, at 10 µM, stronger effect = higher value.

In the case of `CC(=O)OC1CSc2nc3ccccc3n2C1` (centres undefined), the cell count in experiment [1] worked out at 393. The inhibition in experiment [1] was -9.6% (inactive); in experiment [3] it was 25.1% (inactive); in experiment [7] it was 7.55% (inactive); in experiment [8], 13% (inactive). Also, the inhibition of aggregation in experiment [2] is 6.2% (inactive). The nuclei count in experiment [2] was 99.9%; in experiment [3], 118%. For the same compound, the fluorescence slope in experiment [4] is -0.302 (inactive). Moreover, the NADPH fluorescence slope in experiment [5] was -5.5e-05 (inactive). Further, in experiment [6], the slope is 0.00459 (inactive).

On to `Cc1nn(C)c(C)c1CN(C)C(=O)c1cc2nc(-c3ccco3)cc(C(F)(F)F)n2n1`, for which the cell count in experiment [1] is 419. The inhibition in experiment [1] is 5.7% (inactive); in experiment [3], -33.1% (inactive); in experiment [7], 1.09% (inactive); in experiment [8], -8.24% (inactive). Further, the inhibition of aggregation in experiment [2] is -21.4% (inactive). In addition, the nuclei count in experiment [2] came to 128%; in experiment [3], 106%. In experiment [4], the fluorescence slope is -0.182 (inactive). For the same compound, the NADPH fluorescence slope in experiment [5] was -2e-05 (inactive). In addition, in experiment [6], the slope was 0.00389 (inactive).

On to `OCc1cn(-c2ccccc2)nc1-c1ccc2c(c1)OCCO2`, for which the cell count in experiment [1] worked out at 438. Besides, the inhibition in experiment [1] is 4.2% (inactive); in experiment [3] it was -84% (inactive); in experiment [7], -51.8% (inactive); in experiment [8], -135% (inactive). Further, the inhibition of aggregation in experiment [2] is -10.7% (inactive). Besides, the values for the nuclei count in experiment [2] and in experiment [3] were 99.4% and 112%, respectively. Moreover, the fluorescence slope in experiment [4] is -0.532 (inactive). Further, the NADPH fluorescence slope in experiment [5] is -4.4e-05 (inactive). The slope in experiment [6] was 0.00702 (inactive).

Regarding `CCOC(=O)C1=C(C)Nc2nnnn2C1c1c[nH]c2ccccc12` (centres undefined), the cell count in experiment [1] is 498. Besides, the inhibition is 0.6% (inactive) in experiment [1], -59.7% (inactive) in experiment [3], 7.12% (inactive) in experiment [7] and 8.76% (inactive) in experiment [8]. Further, the inhibition of aggregation in experiment [2] was 1.4% (inactive). Besides, the figures for the nuclei count in experiment [2] and in experiment [3] were 47.3% and 101%, respectively. Moreover, the fluorescence slope in experiment [4] was -0.612 (inactive). Also, the NADPH fluorescence slope in experiment [5] was -1.2e-05 (inactive). Also, in experiment [6], the slope is 0.00469 (inactive).

Turning to `CCOc1ccc(NS(=O)(=O)c2ccc(OCC(=O)N3CCCC3)cc2)cc1`, the cell count in experiment [1] worked out at 422. Also, the inhibition was -15.4% (inactive) in experiment [1], -56.1% (inactive) in experiment [3], 8.25% (inactive) in experiment [7] and 13.9% (inactive) in experiment [8]. Moreover, in experiment [2], the inhibition of aggregation was 43.4% (active). Besides, the results for the nuclei count in experiment [2] and in experiment [3] were 98.7% and 169%, respectively. Moreover, the fluorescence slope in experiment [4] is -0.465 (inactive). Besides, in experiment [5], the NADPH fluorescence slope was -4.2e-05 (inactive). Also, in experiment [6], the slope was 0.00531 (inactive).

As to `C=C(C)Cn1c(N2CC(C)CC(C)C2)nc2c1c(=O)[nH]c(=O)n2C` (centres undefined), in experiment [1], the cell count was 616. Further, the inhibition was -8% (inactive) in experiment [1], -8.5% (inactive) in experiment [3], 12.7% (inactive) in experiment [7] and 41.2% (inactive) in experiment [8]. Moreover, the inhibition of aggregation in experiment [2] was -2.3% (inactive). Also, the nuclei count was found to be 104% in experiment [2] and 108% in experiment [3]. Besides, the fluorescence slope in experiment [4] is -0.421 (inactive). In addition, the NADPH fluorescence slope in experiment [5] is -1.7e-05 (inactive). Besides, in experiment [6], the slope was 0.00499 (inactive).

On to `CC12CN3CC(C)(CN(C1)C3c1cc(Br)ccc1O)C2=O` (centres undefined), for which the cell count in experiment [1] turned out to be 305. The inhibition in experiment [1] was 0% (inactive); in experiment [3] it was 39% (inactive); in experiment [7], 3.76% (inactive); in experiment [8], 37.4% (inactive). For the same compound, the inhibition of aggregation in experiment [2] is 1.6% (inactive). Also, the nuclei count in experiment [2] was determined as 121%; in experiment [3] it was 83.4%. Besides, the fluorescence slope in experiment [4] is -0.474 (inactive). Besides, in experiment [5], the NADPH fluorescence slope was -4.6e-06 (inactive). The slope in experiment [6] is 0.00402 (inactive).

`CC1(C)CC(=O)C2=C(C1)OC(=O)C2(NC(=O)c1cccs1)C(F)(F)F` (centres undefined): the cell count in experiment [1] amounted to 607. For the same compound, the inhibition in experiment [1] is -8.2% (inactive); in experiment [3], -9.5% (inactive); in experiment [7], 1.37% (inactive); in experiment [8], 15.7% (inactive). Also, the inhibition of aggregation in experiment [2] is 5.3% (inactive). The nuclei count in experiment [2] was found to be 104%; in experiment [3] it was 85.7%. The fluorescence slope in experiment [4] was -0.598 (inactive). Moreover, in experiment [5], the NADPH fluorescence slope was -4.5e-05 (inactive). In addition, in experiment [6], the slope is 0.00633 (inactive).

`CCOc1cccc(C(=O)N(Cc2ccc(F)cc2)C2CCS(=O)(=O)C2)c1` (centres undefined): the cell count in experiment [1] turned out to be 461. Besides, the inhibition is 9.3% (inactive) in experiment [1], -116% (inactive) in experiment [3], 14.6% (inactive) in experiment [7] and 40.1% (inactive) in experiment [8]. In addition, in experiment [2], the inhibition of aggregation was -23.1% (inactive). Moreover, the nuclei count in experiment [2] is 92.3%; in experiment [3] it was 219%. The fluorescence slope in experiment [4] was -0.415 (inactive). In addition, the NADPH fluorescence slope in experiment [5] is -3.8e-05 (inactive). The slope in experiment [6] is 0.0041 (inactive).

With `CCOC(=O)c1ccc(NC(=O)Nc2ccn(C)n2)cc1`, in experiment [1], the cell count came to 354. Moreover, the inhibition in experiment [1] was 8.8% (inactive); in experiment [3], -23.7% (inactive); in experiment [7] it was -16.4% (inactive); in experiment [8] it was -66.8% (inactive). Besides, the inhibition of aggregation in experiment [2] is 11.9% (inactive). The nuclei count was 110% in experiment [2] and 100% in experiment [3]. Further, in experiment [4], the fluorescence slope is -0.383 (inactive). Besides, the NADPH fluorescence slope in experiment [5] was -2.9e-05 (inactive). In addition, the slope in experiment [6] was 0.00615 (inactive).

For `CCC1(C)Cc2c(C#N)c(N)n(N)c(=S)c2CO1` (centres undefined), in experiment [1], the cell count was found to be 795. Moreover, the inhibition in experiment [1] is 1.1% (inactive); in experiment [3], -97% (inactive); in experiment [7], 9.11% (inactive); in experiment [8], 22.9% (inactive). In addition, in experiment [2], the inhibition of aggregation is -11.2% (inactive). In addition, the nuclei count in experiment [2] is 97.6%; in experiment [3], 106%. Moreover, the fluorescence slope in experiment [4] is -0.422 (inactive). Besides, in experiment [5], the NADPH fluorescence slope was -4.6e-05 (inactive). Moreover, in experiment [6], the slope was 0.00514 (inactive).

In the case of `CCSc1oc(-c2cccs2)nc1S(=O)(=O)c1ccccc1`, in experiment [1], the cell count worked out at 690. Besides, the inhibition in experiment [1] is -6.7% (inactive); in experiment [3], -16.9% (inactive); in experiment [7] it was 14.5% (inactive); in experiment [8], 34% (inactive). Also, in experiment [2], the inhibition of aggregation is -10.8% (inactive). Also, the nuclei count in experiment [2] came to 101%; in experiment [3], 104%. In experiment [4], the fluorescence slope is -0.56 (inactive). The NADPH fluorescence slope in experiment [5] was -3.1e-05 (inactive). Also, the slope in experiment [6] is 0.00698 (inactive).

On to `CN1CCCC(OC(=O)c2ccc3c(c2)OCCO3)C1` (centres undefined), for which, in experiment [1], the cell count came to 214. The inhibition was -1.4% (inactive) in experiment [1], -1% (inactive) in experiment [3], -0.0614% (inactive) in experiment [7] and -12.6% (inactive) in experiment [8]. In addition, in experiment [2], the inhibition of aggregation is 23.1% (inactive). Besides, the values for the nuclei count in experiment [2] and in experiment [3] were 102% and 70.3%, respectively. In addition, the fluorescence slope in experiment [4] was -0.418 (inactive). Further, the NADPH fluorescence slope in experiment [5] was -6.9e-05 (inactive). Moreover, the slope in experiment [6] is 0.00576 (inactive).

Regarding `CCC(C)NC(=O)C1(C)CCC(=O)N1CCc1ccc(OC)c(OC)c1` (centres undefined), the cell count in experiment [1] was 447. In addition, the inhibition is -5.7% (inactive) in experiment [1], 0.6% (inactive) in experiment [3], 5.13% (inactive) in experiment [7] and 9.44% (inactive) in experiment [8]. In addition, the inhibition of aggregation in experiment [2] was -2.3% (inactive). The nuclei count amounted to 105% in experiment [2] and 103% in experiment [3]. In experiment [4], the fluorescence slope is -0.606 (inactive). For the same compound, the NADPH fluorescence slope in experiment [5] is -8.3e-06 (inactive). Moreover, the slope in experiment [6] is 0.00621 (inactive).

For orientation: inhibition means the change of the read-out against control, counted positive when it falls.
